# VHR inh abs – DUSP3 (human) phosphatase inhibition; recombinant VHR phosphatase, pNPP absorbance; P51452; AID 1654; hit rate 0.52% among 290,000; inhibition, % at 13.3 µM; in the data active means inhibition above about 50%
# Target sequence (P51452 whole entry, looked up): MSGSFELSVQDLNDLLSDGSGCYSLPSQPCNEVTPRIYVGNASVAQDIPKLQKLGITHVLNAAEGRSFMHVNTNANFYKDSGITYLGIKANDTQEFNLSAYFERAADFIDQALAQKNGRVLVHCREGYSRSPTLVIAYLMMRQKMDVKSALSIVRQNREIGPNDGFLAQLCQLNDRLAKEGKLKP
# Vc quorum ag – inducers of Vibrio cholerae quorum light production without autoinducers; AID 588436; V. cholerae BH1578 lux reporter, luminescence, 6 h; activation, % at 18.7 µM; hit rate 0.16% among 350,000; in the data active means activation mostly above about 9.7%, no sharp cut-off
# Yp Topo-I inh – Y. pestis Topo-I inhibition via cleavage products | Y. pestis Topo-I cleavage product accumulation, plate reader | activity, % at 10 µM | hit rate 0.064% among 360,000 | AID 504884; in the data active means activity above about 50%, passing the limit was not always enough
# MazF activator – activators of E. coli MazEF toxin-antitoxin RNase; activation, % at 20 µM; P0AE70; hit rate 0.32% among 350,000; FAM/BHQ RNA-DNA oligo cleavage fluorescence, 5 h; AID 504720; in the data active means activation above about 50%
# Target sequence (P0AE70 whole entry, looked up): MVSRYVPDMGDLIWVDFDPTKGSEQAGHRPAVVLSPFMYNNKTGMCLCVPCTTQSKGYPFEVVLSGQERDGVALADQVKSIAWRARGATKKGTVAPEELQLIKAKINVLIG
# PrPC surface inh – reduces human prion protein on the cell surface. hit rate 0.43% among 370,000. P04156. inhibition, % at 13.8 µM. cell surface PrPC, TR-FRET read-out; in the data active means inhibition above about 24%; further: 0% = median of the test wells and 100% = reference compound wells
# CCHFV vOTU inh – blocks the CCHF virus ovarian tumor domain protease. AID 651958. CCHFV vOTU protease, Pep-AMC fluorescence. hit rate 0.55% among 370,000. inhibition, % at 11.5 µM; in the data active means inhibition above about 30%; further: 0% = vehicle wells with enzyme and 100% = no enzyme wells
# * = called active by the depositor; i = inactive; · = no result given; + = active, no number. A selection: hits, their analogues and other compounds. The true share with any hit is near 1.8%.
SMILES,VHR inh abs,Vc quorum ag,Yp Topo-I inh,MazF activator,PrPC surface inh,CCHFV vOTU inh
Cc1cc(C)c2nc(SCC(=O)Nc3cc(C)on3)c(C#N)cc2c1,25.2,-0.4,5.4,58.9*,11.0,0.3
O=Cc1ccc(-c2cc(Cl)ccc2Cl)[nH]1,13.0,-1.8,-9.2,4.0,-3.5,-7.4
CCn1c(SCC(=O)Nc2ccc(Cl)cc2)nc2nc3c(cc2c1=O)CCCC3,59.9*,-0.2,4.8,-7.8,3.5,3.9
Cc1ccc2c(c1N)C(=O)c1ccccc1C2=O,·,-0.4,-7.7,5.8,-29.1,20.4
CN1CC(=O)N(CC(=O)Nc2ccc(N3CCOCC3)cc2)C1=O,·,-0.3,-1.2,3.9,1.7,8.1
CCOC(=O)N1CCN(S(=O)(=O)c2cn(C)c(=O)n(C)c2=O)CC1,52.2*,-1.0,5.1,8.7,-3.7,-1.2
CS(=O)(=O)N1CCCC(C(=O)Nc2cccc(F)c2)C1 (centres undefined),-14.5,-0.7,-4.9,-22.8,-4.7,-6.8
Cc1c(Cl)cccc1NC(=O)CNC(=O)CCCc1nc2ccccc2c(=O)[nH]1,·,i,-3.5,-3.7,4.3,1.4
O=C(NC(NCc1ccccc1)C(Cl)(Cl)Cl)c1cccnc1 (centres undefined),6.0,i,2.8,2.9,-6.3,-9.8
COc1ccc(Cn2c(=O)[nH]c3cc(C(=O)NCc4ccc5c(c4)OCO5)ccc3c2=O)cc1,·,-0.2,-4.8,182.1*,1.3,-8.7
O=[N+]([O-])c1ccc(Nc2ccccc2)c2nonc12,2.4,-0.3,-1.3,11.3,-30.2,7.1
Cc1ccc(S(=O)(=O)Nc2cccc(C(=O)N3CCOCC3)c2)cc1,22.4,-0.4,-9.9,6.5,7.6,-9.9
Cc1cc(C)nc(SCc2ccc(C(=O)O)o2)n1,22.1,2.6,6.5,10.8,2.1,9.8
CCc1nnc(N/N=C/c2c(Cl)cccc2Cl)n1N,7.7,-3.7,0.5,-3.6,-7.8,77.3*
O=C(O)c1ccc(C#Cc2cccc(F)c2)cn1,·,·,·,·,-5.4,-2.5
O=C(CNc1cccc(Cl)c1)c1ccc(Br)cc1,51.3*,0.4,-16.5,18.2,13.6,11.7
CCC(SC1=N/C(=C/c2ccccc2)C(=O)N1c1ccccc1)C(=O)Nc1cc(C)on1 (centres undefined),11.9,-3.1,3.6,9.6,-3.7,17.3
N=c1c2c(ncn1CCCO)Oc1cc(O)ccc1C2c1ccccc1 (centres undefined),12.5,-0.4,-12.6,64.5*,-3.0,14.6
COc1ccc(-c2nc(CN3CCN(Cc4cccc(F)c4)CC3)c(C)o2)cc1,6.5,-0.7,54.8*,-3.3,16.5,0.6
Cc1ccc(C(=O)c2sc3c(c2N)c(=O)[nH]c(=O)n3CCc2ccccc2)cc1,-7.9,-0.3,160.4*,-48.9,-3.8,-5.9
CCOC(=O)C1=C(O)/C(=C/c2cn(CC(=O)NCC3CCCO3)c3ccccc23)SC1=Nc1ccc(C)cc1 (centres undefined),·,3.0,-1.6,+,·,·
COc1ccc(N2C(=O)NC(=O)/C(=C\c3cn(C)c4ccccc34)C2=O)cc1,15.5,-1.4,0.8,290.0*,·,·
O=c1[nH]c(=O)n(C2CCCCC2)c(O)c1/C=C/C=Nc1ccccc1,-3.9,-0.5,2.2,95.6*,-0.9,-4.8
O=C(CCNC(=O)c1ccc(Br)cc1)NCc1ccco1,·,i,-0.4,-0.6,6.8,19.9
CCOc1ccc(/C=C/C(=O)N(C)CC(=O)Nc2cccc(F)c2)cc1OCC,·,i,-4.3,0.8,-3.8,-26.4
SMILES,VHR inh abs,Vc quorum ag,Yp Topo-I inh,MazF activator,PrPC surface inh,CCHFV vOTU inh
CCOc1ccc(S(=O)(=O)c2c[nH]c3ccccc3c2=O)cc1,-6.7,i,2.9,5.7,6.3,-2.4
CCc1nnc(NC(=O)CSc2ncnc3scc(-c4ccc(C)cc4)c23)s1,18.9,-0.3,2.3,85.7*,1.1,6.3
COc1ccc(S(=O)(=O)Nc2c(O)ccc3ccccc23)cc1OC,·,0.6,-4.7,-3.6,-0.9,-10.1
Cc1ccc(NC(=O)NCc2ccco2)cc1[N+](=O)[O-],·,·,·,·,-14.4,1.0
O=C(NCc1cccnc1)c1sc2cc(Cl)ccc2c1Cl,50.3*,-0.5,12.4,0.4,10.9,-0.8
CCOc1ccc(OCCCC(=O)N(C)CC(=O)Nc2ccccc2Br)cc1,·,-5.0,14.9,4.0,2.4,-5.3
COc1cc(OC)c2c(O)c3c(=O)cc(C)oc3c(-c3c(OC)cc4cc5c(c(O)c4c3O)C(=O)CC(C)(O)O5)c2c1 (centres undefined),·,·,·,·,-1.6,4.8
COc1cccc(C2C3=C(N=c4s/c(=C\c5ccccc5O)c(=O)n42)c2ccccc2CC3)c1OC (centres undefined),-9.6,·,·,·,·,·

# Compound activity deposited in PubChem by several laboratories.
